The values below come from PubChem BioAssay (NCATS).

For assay [1], the target named is N-terminal Xaa-Pro-Lys N-methyltransferase 1 (Homo sapiens) (UniProt Q9BV86). Nature of the assay: qHTS Assay for Inhibitors of N-terminal methyltransferase 1 (NTMT1): LOPAC validation of the NTMT1 SAHH-coupled ThioGlo3 Assay (AID 1347143). Note: nearly all actives have a fitted effect of over 70% in size. Note: potency is the fitted concentration of half-maximal effect. The essentials: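 Fluorescence read-out (excitation 340nm, emission 450nm) of SAH-derived thiol, measured via SAHH coupling and ThioGlo3, taken immediately and after a 30 min room-temperature reaction, then normalized to the background read. Enzyme: NTMT1 at 125nM; cofactor SAM 100uM in the added reagent.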
Chain of N-terminal Xaa-Pro-Lys N-methyltransferase 1 (Homo sapiens) (Q9BV86 whole entry, looked up): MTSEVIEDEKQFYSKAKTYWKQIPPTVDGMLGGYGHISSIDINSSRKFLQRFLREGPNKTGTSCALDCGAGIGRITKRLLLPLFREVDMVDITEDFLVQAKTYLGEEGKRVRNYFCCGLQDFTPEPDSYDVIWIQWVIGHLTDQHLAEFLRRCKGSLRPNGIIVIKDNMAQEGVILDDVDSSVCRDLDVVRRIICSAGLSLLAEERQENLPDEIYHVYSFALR
On the technique in general: Quantitative high-throughput screening tests each substance at several concentrations.

The test system of assay [2] is Zika virus NS2B-NS3 protease (linked construct). Nature of the assay: Confirmatory screen NINDS AMC qHTS for Zika virus inhibitors (AID 1347152).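 Note: AMC fluorescence gain from cleaved Bz-Nle-KRR-AMC substrate over 15 min; top concentration of the series differs between compounds; nearly all actives have a fitted effect of over 70% in size.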 The essentials:
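Enzyme (1 nM, linked construct) was preincubated with compound for 15 minutes at room temperature in 10 mM Tris-HCl pH 8.0 with 0.01% Tween 20. Bz-Nle-Lys-Arg-Arg-AMC was then added to 10 microM, and AMC fluorescence was recorded immediately and after 15 minutes.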

In assay [3] the test system is Zika virus NS2B-NS3 protease (unlinked complex). Nature of the assay: Confirmatory screen GU AMC qHTS for Zika virus inhibitors (AID 1347153). Note: nearly all actives have a fitted effect of over 70% in size. The essentials: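 Compounds were preincubated 15 min at room temperature with 25 nM noncovalent NS2B-NS3 protease at pH 8.0; AMC substrate added at 10 microM and 15-min fluorescence gain (340/450 nm) converted to percent inhibition, fitted 4-parameter.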

Assay [4] has as its system Zika virus NS2B-NS3 protease. Nature of the assay: Primary screen GU AMC qHTS for Zika virus inhibitors (AID 1347154). Note: nearly all actives have a fitted effect of over 70% in size. Note: potency is the fitted concentration of half-maximal effect. The essentials:
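Unlinked Zika NS2B hydrophilic domain/NS3 protease domain noncovalent complex (25 nM final) in 10 mM Tris-HCl pH 8.0, 0.01% Tween 20, with AMC peptide substrate. Fluorescence (ex 340, em 450 nm) change over 15 min, room temperature; percent inhibition fitted to 4-parameter Hill equation.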

Assay [5] can be described thus: Confirmatory screen NINDS Rhodamine qHTS for Zika virus inhibitors (AID 1347161). Note: nearly all actives have a fitted effect of over 60% in size. Note: potency is the fitted concentration of half-maximal effect. The essentials: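 Each compound, titrated, sat 15 min with 25 nM linked protease before 1.5 microM Rhodamine110 substrate went in. Fluorescence gain over the next 15 min, in pH 8.0 Tris with Tween 20, gave Hill-fitted curves.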
The target of assay [6] is Lysine-specific demethylase 5B (Homo sapiens) (UniProt Q9UGL1). Nature of the assay: Optimization screen for KDM5B Histone Demethylases FDH coupled qHTS against the LOPAC library (AID 1347166). The method, boiled down: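 KDM5BDeltaAP (200nM final) preincubated 10 min with compound, then 12.5uM H3K4Me3, 25uM a-ketoglutarate, ascorbate, Fe(II), NAD+ and FDH added; 50mM HEPES pH 7.5, 0.01% Tween-20. NADH fluorescence (340/450 nm) change over 30 min, room temperature.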
Chain of Lysine-specific demethylase 5B (Homo sapiens) (Q9UGL1 whole entry, looked up): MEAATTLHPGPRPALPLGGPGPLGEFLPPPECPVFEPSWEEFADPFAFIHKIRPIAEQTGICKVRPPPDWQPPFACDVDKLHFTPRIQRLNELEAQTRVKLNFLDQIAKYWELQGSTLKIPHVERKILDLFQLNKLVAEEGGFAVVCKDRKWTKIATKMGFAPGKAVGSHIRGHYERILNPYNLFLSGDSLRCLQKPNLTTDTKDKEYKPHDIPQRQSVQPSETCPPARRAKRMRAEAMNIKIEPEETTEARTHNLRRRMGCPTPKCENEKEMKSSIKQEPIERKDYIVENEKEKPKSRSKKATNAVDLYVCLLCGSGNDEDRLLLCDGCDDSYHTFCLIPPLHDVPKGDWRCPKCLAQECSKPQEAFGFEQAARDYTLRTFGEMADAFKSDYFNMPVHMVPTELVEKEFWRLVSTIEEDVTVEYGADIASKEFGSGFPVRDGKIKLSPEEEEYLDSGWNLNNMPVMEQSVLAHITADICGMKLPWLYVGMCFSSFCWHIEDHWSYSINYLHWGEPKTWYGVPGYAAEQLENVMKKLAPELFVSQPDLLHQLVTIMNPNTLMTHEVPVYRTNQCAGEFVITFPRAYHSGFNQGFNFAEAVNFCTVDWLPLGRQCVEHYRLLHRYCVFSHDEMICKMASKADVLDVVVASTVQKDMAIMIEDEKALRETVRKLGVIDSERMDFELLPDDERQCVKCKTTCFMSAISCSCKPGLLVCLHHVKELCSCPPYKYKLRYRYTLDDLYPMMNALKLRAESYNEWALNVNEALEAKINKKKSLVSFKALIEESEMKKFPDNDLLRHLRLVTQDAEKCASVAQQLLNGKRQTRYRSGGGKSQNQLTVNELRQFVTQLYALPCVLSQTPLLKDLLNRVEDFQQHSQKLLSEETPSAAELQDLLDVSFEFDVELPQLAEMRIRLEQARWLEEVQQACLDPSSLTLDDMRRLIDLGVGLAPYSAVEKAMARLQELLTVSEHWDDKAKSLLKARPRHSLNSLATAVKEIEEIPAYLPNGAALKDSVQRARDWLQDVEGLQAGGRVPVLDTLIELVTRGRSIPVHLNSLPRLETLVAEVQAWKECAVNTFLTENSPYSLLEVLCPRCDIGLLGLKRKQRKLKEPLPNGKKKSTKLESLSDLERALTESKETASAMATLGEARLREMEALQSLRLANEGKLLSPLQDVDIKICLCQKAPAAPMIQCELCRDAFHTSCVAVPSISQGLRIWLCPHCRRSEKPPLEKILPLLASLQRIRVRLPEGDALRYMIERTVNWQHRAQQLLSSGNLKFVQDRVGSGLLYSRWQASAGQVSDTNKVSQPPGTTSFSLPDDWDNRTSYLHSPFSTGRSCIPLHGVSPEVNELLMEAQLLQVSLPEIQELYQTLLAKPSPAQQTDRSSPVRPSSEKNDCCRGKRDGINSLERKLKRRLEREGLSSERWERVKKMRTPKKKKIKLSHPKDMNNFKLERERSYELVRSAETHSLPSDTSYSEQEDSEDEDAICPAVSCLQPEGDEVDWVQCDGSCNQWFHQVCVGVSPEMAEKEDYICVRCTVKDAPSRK

Assay [7] can be described thus: Vero cells viability qHTS for Zika virus inhibitors (AID 1347167). The method, boiled down: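 Counter-screen for cytotoxicity of hits from NS2B-NS3 protease qHTS. Overnight-attached cells (2.5 x 10^5 cells/mL, DMEM/4% FBS) were dosed in titration, incubated 24 to 48 hours, then assayed by CellTiter Glo.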
Assay [8] is described as follows: Tertiary RLuc qRT-PCR qHTS assay for Zika virus inhibitors (AID 1347169). Note: top concentration of the series differs between compounds; nearly all actives have a fitted effect of over 55% in size. The essentials:
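Vero, 1,000 cells/well, o/n 37 C; cpd pinned in DMSO; ZIKV-RLuc Cambodian, MOI 1-2, 48-72 h 37 C; live-cell RLuc substrate, lum read at 1-1.5 h.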

Assay [9] can be described thus: qHTS to identify inhibitors of the type 1 interferon - major histocompatibility complex class I in skeletal muscle: primary screen against the NCATS LOPAC collection (AID 1347405).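 Note: lytic HiBiT luminescence reporting HLA-B protein level.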 The method, boiled down:
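CRISPR-engineered immortalized human myoblasts (C25cl48) with HiBiT fused to endogenous HLA-B*08:01, stimulated with 4 ng/ml IFN-beta. LOPAC compounds tested as a 7-point 1:4.3 titration (top 46 uM final), 24 h at 37 C; lytic HiBiT luminescence read.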

The nature of assay [10]: qHTS to identify inhibitors of the type 1 interferon - major histocompatibility complex class I in skeletal muscle: primary screen against the NCATS Pharmaceutical Collection (AID 1347407).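 Note: luminescence of HiBiT knocked into endogenous HLA-B as interferon-induced MHC class I level.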 The essentials:
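Luminescence from HiBiT-tagged endogenous HLA-B*08:01 served as the read-out of IFN-beta-induced MHC class I in CRISPR-engineered C25cl48 myoblasts. Cells received 4 ng/ml IFN-beta plus compound (high final 46 uM, […]) for 24 h.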

The nature of assay [11]: qHTS for inhibitors of adenylyl cyclases using a fission yeast platform: a pilot screen against the NCATS LOPAC library (AID 1347410). The essentials: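 Fission yeast qHTS: CHP2027 cells (AC9-GNAS-PDE4D2, fbp1-GFP), 5x10^6 cells/mL working density, EMM + His/Lys/Ura; LOPAC at up to 57 µM final; 18 h dark, 30C; GFP by laser cytometry. DPI positive control, DMSO vehicle.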

Assay [12] has as its system Zika virus NS2B-NS3 protease (unlinked). Nature of the assay: Optimization of GU AMC qHTS for Zika virus inhibitors: Unlinked NS2B-NS3 protease assay (AID 1347151). Note: nearly all actives have a fitted effect of over 80% in size. Note: potency is the fitted concentration of half-maximal effect. The essentials:
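Unlinked protease (25 nM final); buffer 10 mM Tris-HCl pH 8.0 + 0.01% Tween 20; AMC substrate; 15 min RT, dark; Δfluorescence normalized to no-inhibitor/no-enzyme controls; 4-parameter Hill fit.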

For assay [13], the system named is Zika virus NS2B-NS3 protease (unlinked complex). Nature of the assay: Primary screen GU Rhodamine qHTS for Zika virus inhibitors: Unlinked NS2B-NS3 protease assay (AID 1347159). Note: nearly all actives have a fitted effect of over 60% in size. The method, boiled down:
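Percent inhibition derives from the 15-min fluorescence change (ex 480, em 540 nm), normalized to no-enzyme and no-inhibitor wells. Reactions contained 25 nM NS2B-NS3 complex and 1.5 microM substrate in 10 mM Tris-HCl pH 8.0.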

The test system of assay [14] is Zika virus NS2B-NS3 protease (linked construct). Nature of the assay: Primary screen NINDS Rhodamine qHTS for Zika virus inhibitors (AID 1347160). Note: nearly all actives have a fitted effect of over 55% in size. The essentials:
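In 10 mM Tris-HCl pH 8.0 containing 0.01% Tween 20, linked NS2B-NS3 protease (25 nM final) is exposed to test compounds for 15 min. Cleavage of 1.5 microM Rhodamine110 substrate is tracked by fluorescence over 15 min.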

The target in assay [15] is Furin (Homo sapiens) (UniProt P09958). Nature of the assay: Furin counterscreen qHTS for Zika virus inhibitors (AID 1347149). Note: nearly all actives have a fitted effect of over 70% in size. Note: potency is the fitted concentration of half-maximal effect. The method, boiled down:
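Fluorogenic cleavage of BOC-RVRR-AMC (2 microM final, Km ~15 µM) was monitored (ex 340, em 450 nm) at 37C after 15 min RT preincubation of 5 nM furin with compounds in HEPES pH 7.0 buffer with CaCl2 and Triton X-100. Percent inhibition was fitted to a 4-parameter Hill curve.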
(A counterscreen serves to expose hits that act by an unwanted route or on another target.)

A short description of assay [16]: Confirmatory screen GU Rhodamine qHTS for Zika virus inhibitors qHTS (AID 1347157). As to conditions: purified enzyme assay, Rhodamine110 substrate fluorescence, 15 min. The essentials:
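Enzyme 25 nM in Tris-HCl pH 8.0 + 0.01% Tween 20; compounds up to 114 microM, 15 min RT dark; + Rhod110 substrate 1.5 microM; read t0 and 15 min; delta fluorescence → % inhibition → 4-parameter Hill fit.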

Assay [17] in a line: ZIKV-mCherry secondary qHTS for Zika virus inhibitors (AID 1347158). Note: top concentration of the series differs between compounds. The essentials: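 Vero cells (5,000/well) were given compound, then infected with ZIKV-mCherry at MOI 1 for 48–72 h at 37 °C. After PFA fixation and Hoechst staining, imaging gave percent mCherry-positive cells. The positivity threshold was RFU above 450, 3 SD over negative controls.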
For assay [18], the system named is Zika virus NS2B-NS3 protease (linked). Briefly: 384 well plate NINDS AMC confirmatory qHTS for Zika virus inhibitors (AID 1347163). Note: potency is the fitted concentration of half-maximal effect; nearly all actives have a fitted effect of over 50% in size. The method, boiled down:
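Linked NS2B-NS3 protease (final 5 nM, 30 nM or 60 nM) was preincubated with compounds (final up to 1 mM) for ~15 minutes. Ac-VKTGKR-AMC substrate (final 30 microM) then reacted for 25 minutes at room temperature in the dark. Fluorescence (ex 355/em 460 nm) was normalized to no-enzyme and no-inhibitor controls.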

Assay [19] relates to Zika virus NS2B-NS3 protease (linked construct). Briefly: 384 well plate NINDS Rhodamine confirmatory qHTS for Zika virus inhibitors (AID 1347164).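 Note: fluorescence from protease cleavage of Ac-LKRR-rhodamine 110 substrate; potency is the fitted concentration of half-maximal effect; nearly all actives have a fitted effect of over 65% in size.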 The method, boiled down:
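Enzyme (final 5/30/60 nM) + cpd (DMSO), ~15 min; add Ac-LKRR-Rd 10 microM final; 25 min RT, dark; FI ex 485/em 538; normalized to no-enzyme, no-inhibitor ctrls; aprotinin intraplate ctrl.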

Each structure is given as a SMILES string. A number with no mark means an inactive call. Records with an inconclusive call do not appear. Activity calls are given as the source filed them. Calls come from the whole dose curve; as a rule, active = well fitted curve in the direction sought with a large enough effect; inconclusive = small, poorly fitted or top-dose-only effect, or another doubt; inactive = no such curve, though single readings can be large; an effect the other way counts as inactive or inconclusive.

Chain of Furin (Homo sapiens) (P09958 whole entry, looked up): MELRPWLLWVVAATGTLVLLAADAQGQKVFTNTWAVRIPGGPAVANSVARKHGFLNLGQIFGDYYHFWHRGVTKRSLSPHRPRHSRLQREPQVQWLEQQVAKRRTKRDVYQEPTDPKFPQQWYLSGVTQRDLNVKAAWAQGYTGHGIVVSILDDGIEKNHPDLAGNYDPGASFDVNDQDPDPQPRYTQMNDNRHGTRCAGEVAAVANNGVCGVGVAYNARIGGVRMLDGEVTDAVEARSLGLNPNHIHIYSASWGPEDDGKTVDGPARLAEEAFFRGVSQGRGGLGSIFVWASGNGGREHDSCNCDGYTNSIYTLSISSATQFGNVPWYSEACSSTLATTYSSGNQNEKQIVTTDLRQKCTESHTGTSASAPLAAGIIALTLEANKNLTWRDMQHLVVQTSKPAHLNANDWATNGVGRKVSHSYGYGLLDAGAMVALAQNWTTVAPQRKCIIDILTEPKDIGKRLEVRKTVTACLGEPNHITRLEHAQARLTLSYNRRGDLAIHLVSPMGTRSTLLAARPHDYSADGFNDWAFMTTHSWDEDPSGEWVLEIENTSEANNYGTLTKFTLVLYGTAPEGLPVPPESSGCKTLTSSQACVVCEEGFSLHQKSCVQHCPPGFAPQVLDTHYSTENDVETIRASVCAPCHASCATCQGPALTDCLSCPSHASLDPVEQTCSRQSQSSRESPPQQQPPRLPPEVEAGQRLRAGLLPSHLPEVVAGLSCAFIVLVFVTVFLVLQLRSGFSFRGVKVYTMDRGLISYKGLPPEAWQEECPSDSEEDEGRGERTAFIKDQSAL

For `Cc1c(OCC(F)(F)F)ccnc1CS(=O)c1nc2ccccc2[nH]1` (configuration not stated), in assay [1], the Potency was 50.1 µM (active). Besides, the Potency entry in assay [2], in assay [3], in assay [4], in [5], in assay [7] and in [8] was “inactive” throughout. The Potency result in assay [9] and in assay [10] was “inactive” each time. Also, the result in assay [6] and in assay [11] was inactive.

For the compound `Nc1nc(Cl)nc2c1ncn2[C@H]1C[C@H](O)[C@@H](CO)O1`, the Potency result in [4] is “inactive”.

As to `Cc1cc(O)c2c(c1)C(=O)c1cc(O)cc(O)c1C2=O`, the Potency in assay [1] is 17.8 µM (active); in assay [12], 15 µM (active). The Potency result in assay [4] and in assay [9] was “inactive” in each case. The compound was called inactive in [6] and in assay [11].

On to `CC(C)(S)[C@@H](N)C(=O)O`, for which, in assay [4], the Potency result is “inactive”.

Take `COc1ccc2cc([C@H](C)C(=O)O)ccc2c1`: the Potency in [12] was 23.8 µM (active). Moreover, the Potency result in assay [4], in assay [13], in assay [14] and in [9] was “inactive” in each case. The compound was called inactive in assay [6] and in assay [11].

Consider `O=c1c(O)c(-c2ccc(O)cc2O)oc2cc(O)cc(O)c12`, for which the Potency result in assay [15], in assay [17], in [8] and in assay [9] was “inactive” in each case. The Potency in assay [12] was 11.9 µM (active); in assay [16] it was 20 µM (active); in [5] it was 12.6 µM (active); in assay [18], 141 µM (active); in assay [19], 50.1 µM (active). For the same compound, the result in assay [11] was inactive.

For `COC(=O)C1=C(C)NC(C)=C(C(=O)OC(C)C)C1c1cccc2nonc12` (configuration not stated), in [4], the Potency result was “inactive”.

In the case of `O=c1cc(N2CCOCC2)oc2c(-c3ccccc3)cccc12`, in assay [12], the Potency was 26.7 µM (active). For the same compound, in assay [4], the Potency entry is “inactive”. Besides, in [11], the compound was classed as inactive.

Take `NCCCCNCCCN`: the Potency entry in [1], in assay [12], in assay [4] and in assay [9] was “inactive” each time. In addition, the compound was called inactive in assay [6] and in [11].

`Cc1nc(-c2ccc(OCC(C)C)c(C#N)c2)sc1C(=O)O`: the Potency is 24.1 µM (active) in assay [15], 21.5 µM (active) in assay [4] and 31.2 µM (active) in [5]. The Potency entry in [3], in assay [7], in assay [8] and in [10] was “inactive” in each case.

On to `NC(=NCc1ccccc1)NC(=O)c1nc(Cl)c(N)nc1N`, for which the Potency was 56.2 µM (active) in assay [1] and 26.7 µM (active) in assay [12]. In assay [4], the Potency result was “inactive”. Also, the result in [11] was inactive.

Turning to `CNC[C@@H](O)[C@@H](O)[C@H](O)[C@H](O)CO`, the Potency entry in [4] is “inactive”.

`O=C1c2ccccc2-c2n[nH]c3cccc1c23`: in assay [12], the Potency was 11.9 µM (active). In addition, the Potency entry in assay [4] was “inactive”. Besides, the result in [6] and in [11] was inactive.

As to `CCOC(=O)C1=C(O)C(=O)N(Cc2ccccc2)C1`, the Potency entry in [1], in assay [12], in assay [4] and in assay [9] was “inactive” each time. For the same compound, the compound was called inactive in assay [11].

As to `Clc1ccc2c(N3CCN(CCCN4CCN(c5ccnc6cc(Cl)ccc56)CC4)CC3)ccnc2c1`, the Potency in [1] is 50.1 µM (active). Further, the Potency result in assay [12], in assay [4] and in assay [9] was “inactive” in each case. Also, in [11], the compound was called inactive.

In the case of `Cc1cccc(C#Cc2ccccc2)n1`, the Potency entry in assay [12], in assay [4] and in [9] was “inactive” throughout. The result in [6] and in [11] was inactive.
